The record followed here is ChEMBL document CHEMBL3988442, “University of Dundee, Small-Polar-MMV Screening Library” (2021).

The structures appear in SMILES notation. Out of some 48,000 compounds screened, about 13,000 (27%) showed an effect of 50% or more. Some of the results follow.

The test relates to Wolbachia pipientis. As to the kind of experiment: Anti-Wolbachia Cell-Based Screen. The class given is functional. More on the design: scale not given: in the data most compounds retested in dose-response had high values. The settings on record: 5 µM.
For `COCC(=O)N1CC[C@@H]2O[C@H](COCc3csc(C)n3)CC[C@@H]21`, the “Percent Effect” value is recorded as 4.421%.
With `Cc1ccc(CN(Cc2ccccn2)C(=O)C2CCCCCN2C)s1` (stereo not drawn), the “Percent Effect” value is listed as -49.91%.
With `Cc1cc(C)nc(Nc2nccnc2C2CCCN(C(C)C)C2)n1` (stereo not drawn) the figure was 76.04%.
For `Cc1nc(C)c(CCN2CCC(Oc3ccccc3F)CC2)s1`, the “Percent Effect” value worked out at -50.47%.
In the case of `Cn1cc(C(=O)NC[C@@H]2OC[C@H]3CN(S(C)(=O)=O)CC[C@H]32)cn1`, the “Percent Effect” value was -9.663%.
Consider `O=C(C1CC1)N1CCN(C(=O)CSc2ccccn2)[C@H]2CS(=O)(=O)C[C@H]21`, for which the “Percent Effect” value is listed as -23.43%.
Take `O=C(Cc1ccsc1)N1CCOC(c2nc(-c3ncccn3)no2)C1` (stereo not drawn): the “Percent Effect” value is 131.4%.
With `CC(C)n1[nH]c(=O)c2c1NC(=O)CC2c1cccc(OC(F)F)c1` (stereo not drawn) the figure was 18.26%; with `CCn1c(N)nc2cc(C(=O)N3CCN(CC(F)(F)F)CC3)cnc21`, -2.793%.
On to `Cc1nc(-c2c(C)noc2C)cc(C2CCN(CC(=O)N(C)C)CC2)n1`, for which the “Percent Effect” value was found to be 77.89%.
`COCCC1(C(=O)O)CCCN(c2cc(C)c3ccccc3n2)C1` (stereo not drawn): the “Percent Effect” value is -9.375%.
In the case of `COc1ccc(F)cc1C(C)NC(=O)Nc1nncs1` (stereo not drawn), the “Percent Effect” value worked out at 5.791%.
On to `CCOCc1ncn2c1CN(S(=O)(=O)c1ccc(OC)cc1)CC2`, for which the “Percent Effect” value is recorded as 3.877%.
In the case of `NC(=O)C(NCc1ccc(Cl)s1)c1ccccc1` (stereo not drawn), the “Percent Effect” value is -5.898%.
Consider `CC(C)Nc1nc2c(cc1C(=O)NCC1CC1)CCN(S(C)(=O)=O)CC2.O=C(O)C(F)(F)F`, for which the “Percent Effect” value is reported as 8.623%.
With `CCN(CC)Cc1cc(C(=O)N2CCCC(O)(CO)C2)c(C)o1` (stereo not drawn) the figure was 4.357%; with `CCOC1CCCN(C(=O)NCCc2ccn(-c3ccccc3)n2)C1` (stereo not drawn), 9.361%.
`CC(C)=CCN1C[C@H]2CC[C@@H]1CN(C(=O)c1ccc(S(N)(=O)=O)cc1)C2`: the “Percent Effect” value was -17.62%.
Turning to `COc1cc(CNCCNC(=O)c2ccc(O)cc2)ccc1SC`, the “Percent Effect” value is reported as -8.251%.
Regarding `CN(C)CCCn1ccc(-c2cccc(-c3ccccn3)c2)n1`, the “Percent Effect” value was -1.271%.
For the compound `CCc1ccc(CN(C)Cc2nc(COc3ccccc3)no2)nc1`, the “Percent Effect” value stood at 78.29%.
Consider `CN(C)c1nc2c(c(NCc3nnc4n3CCCCC4)n1)CCNC2`, for which the “Percent Effect” value is recorded as 114.9%.
Regarding `O=S1(=O)CCC(n2nc(COc3ccccc3)nc2-c2cnccn2)C1` (stereo not drawn), the “Percent Effect” value was -50.17%.
For `CCc1nnc2sc(-c3cc(C(C)C)n[nH]3)nn12`, the “Percent Effect” value was 154.2%.
With `O=C(NCC(=O)N1CCCC(c2ccccc2)CC1)c1ccoc1` (stereo not drawn), the “Percent Effect” value is 114.1%.
Consider `Cc1cc(CCCC(=O)NC2CCN(C)C2=O)c(C)s1` (stereo not drawn), for which the “Percent Effect” value was -2.482%.
In the case of `COCCOc1ncccc1C(=O)N(C)c1ccc(OC)c(OC)c1`, the “Percent Effect” value is -8.68%.
For `CNC(=O)c1cccc(CNC2CCSc3c(Cl)cccc32)c1` (stereo not drawn), the “Percent Effect” value is listed as -5.902%.
As for `Cc1nc(CCN)cc(N2CCC(O)(c3ccccc3)C2)n1` (stereo not drawn), the “Percent Effect” value is -17.84%.
On to `CC(C)(C)OC(=O)N1CCCc2ccc(NCc3cc[nH]c3)cc21`, for which the “Percent Effect” value is -2.534%.
With `O=C(NCCc1ccn(-c2ccccc2)n1)N1CCCC(CO)C1` (stereo not drawn) the figure was 104.8%.
Regarding `CN1CCC(N(C)CCC(=O)N2CCC(Cc3ccc(F)cc3)CC2)C1` (stereo not drawn), the “Percent Effect” value was -0.3221%.
As for `COCCN(C)C[C@H]1CC[C@@H](Cc2ccc3c(cnn3C)c2)O1`, the “Percent Effect” value is given as -8.226%.
On to `Fc1ccc(C(CNc2ccncn2)N2CCCCC2)cc1` (stereo not drawn), for which the “Percent Effect” value was 113.6%.
With `O=C(O)c1ccc(N2CCC(Oc3ccc(Cl)cc3)CC2)nc1`, the “Percent Effect” value was 7.355%.
In the case of `CS(=O)(=O)c1ccc(OCCNCc2cccc(F)c2)cc1`, the “Percent Effect” value is recorded as -4.841%.
With `CC(=O)N1CCN(C)CC(COCc2ccccc2)C1` (stereo not drawn) the figure was -1.846%.
On to `Cc1nc(CN(C)C2CCN(Cc3nnc(C4CC4)o3)C2)no1` (stereo not drawn), for which the “Percent Effect” value is recorded as 115.8%.
Regarding `OC1(CN2CCCC2)CCCN(Cc2c[nH]c(CC3CCCC3)n2)C1` (stereo not drawn), the “Percent Effect” value was determined as -7.473%.
On to `CCC(Nc1nnnn1-c1ccccc1)C(=O)NCc1cccs1` (stereo not drawn), for which the “Percent Effect” value was -3.486%.
With `CN(C)CCn1c2c(ccc1=O)CC(NC(=O)NC1CCCC1)CC2.O=C(O)C(F)(F)F` (stereo not drawn), the “Percent Effect” value was determined as 92.43%.
Take `Cn1nccc1C(=O)N1CCN(C(=O)C2CCC2)[C@@H]2CS(=O)(=O)C[C@@H]21`: the “Percent Effect” value was -1.449%.
In the case of `O=C1N(c2cccc(Cl)c2)Cc2nc(=O)n(Cc3cccc(F)c3)n21`, the “Percent Effect” value is reported as -1.382%.
For the compound `O=C(Nc1ccc(N2CCCCC2)cn1)C1CCCN1C(=O)C1CC1` (stereo not drawn), the “Percent Effect” value stood at 5.13%.
With `CCc1cnc2c(c1Nc1cccc(OC)c1)c(=O)n(C)c(=O)n2C` the figure was 98.75%; with `CC(=O)NCC(=O)N1CCC2(CC1)NC(=O)CC2c1cccnc1.O=C(O)C(F)(F)F` (stereo not drawn), 7.13%.
`CSc1ccsc1C(=O)NS(=O)(=O)c1ccc(F)cc1`: the “Percent Effect” value amounted to -34.42%.
On to `Cc1cccc(NC2CCN(C(=O)Nc3ccc(F)cc3C)CC2)n1`, for which the “Percent Effect” value came out at 119.5%.
Turning to `COCCN1CCCC2(CCN(c3ncnc(C)c3C)C2)C1=O` (stereo not drawn), the “Percent Effect” value was -47.68%.
Consider `Cn1cc(CN2CCC(F)(F)C3(CCN(c4ccccn4)C3)C2)cn1.O=C(O)C(F)(F)F.O=C(O)C(F)(F)F` (stereo not drawn), for which the “Percent Effect” value amounted to 97.58%.
`CS(=O)(=O)N1CCc2ccc(=O)n(CC3CCOCC3)c2CC1`: the “Percent Effect” value is -13.75%.
For `Cc1ccc(CNC(=O)CCSCc2csc(C)n2)cn1`, the “Percent Effect” value was -0.6284%.
With `Cc1nc(C2CCCN2C(=O)CCCOc2ccccc2C)no1` (stereo not drawn) the figure was 3.026%; with `Cc1nccn1C1CCCN(C(=O)CCc2nc(C(C)C)no2)C1` (stereo not drawn), 10.57%; with `CN(C)C(=O)c1ccc2c(c1)N(C)C(CC(=O)NC(C)(C)CO)CO2` (stereo not drawn), -1.046%.
Consider `CN(CC1CCCO1)c1nc(-c2cccnc2)nc2c1CCNCC2` (stereo not drawn), for which the “Percent Effect” value is given as -5.842%.
With `Cc1nn(C)c(N(C)C)c1CNCc1cccnc1OC(C)C` the figure was 107.9%; with `O=C(Cc1cccnc1)N1CCCC(n2cncn2)C1` (stereo not drawn), 106.6%; with `COCCCC1(CO)CCCN(Cc2ccc(F)c(OC)c2)C1` (stereo not drawn), -7.879%.
For `COc1cnc(N2CCN(C)CC2)nc1-c1ccnn1C`, the “Percent Effect” value is -15.65%.
As for `CCn1ccnc1S(=O)(=O)Cc1c(C)cc(C)c(C(C)=O)c1C`, the “Percent Effect” value was -13.95%.
In the case of `CCC(CNS(C)(=O)=O)Oc1ccccc1F` (stereo not drawn), the “Percent Effect” value is reported as -7.569%.
Consider `O=C(CN1CCc2cncnc2C1)N1CCc2sccc2C1`, for which the “Percent Effect” value is listed as -26.01%.
With `Cc1c(F)cccc1S(=O)(=O)NC(C)(C)CN.Cl` the figure was -6.464%.
As for `Cc1cc(CN(C)CC2(O)CCCN(CCC3CCCCC3)C2=O)no1` (stereo not drawn), the “Percent Effect” value was determined as -6.768%.
`CNc1cc(CCNC(=O)C2CCCC2)nc(-c2ccccn2)n1`: the “Percent Effect” value was 117%.
On to `CC(C)n1c(C2CCCN(CCS(C)(=O)=O)C2)nc2ccccc21` (stereo not drawn), for which the “Percent Effect” value was -3.684%.
For the compound `CCCOc1cc(C)ccc1NC(=O)NCCC(=O)N(C)C`, the “Percent Effect” value was -7.738%.
As for `CC(C)N(C)[C@@H]1CCN(C(=O)c2ccc[nH]2)[C@H]1Cc1cnn(C)c1`, the “Percent Effect” value was -2.599%.
On to `CCN(Cc1cccc(F)c1)Cc1nc2c(cnn2C)c(=O)[nH]1`, for which the “Percent Effect” value worked out at 117.6%.
As to `O=C(NCCN1CCCCC1=O)C1CCC(=O)N(C2CCCC2)C1` (stereo not drawn), the “Percent Effect” value came out at -13.2%.
In the case of `O=C(O)C1(O)CCN(c2ccc3cccc(Cl)c3n2)CC1`, the “Percent Effect” value stood at 102.6%.
With `CCC(=O)NC(c1ccc(C)cc1)c1cccc(S(C)(=O)=O)c1` (stereo not drawn) the figure was 96.25%.
